Compound activity from PubChem.
Only some compounds are listed: those with a hit (about 6.7% of all), similar ones and a draw of the others.
SW480 rerep – inducers of DNA re-replication in SW480 colon cancer cells | SW480 DNA re-replication, Hoechst DNA content imaging, 48 h | Potency, µM (series often up to 46.1 µM), usual class: activators | 340,000 compounds, 1.8% hits | AID 624297; further: nearly all actives have a fitted effect of over 55% in size
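Treated cells incubate 48 hr (37 C, 5% CO2), are stained 40 min with Hoechst, and nuclear fluorescence is enumerated; a rise in nuclei with high DNA signal marks re-replication.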
KB-3-1 cytotox – kills parental KB-3-1 adenocarcinoma cells. Potency, µM (series often up to 46.1 µM), usual class: cytotoxic. 400,000 compounds, 1.4% hits. KB-3-1 viability, CellTiter-Glo ATP luminescence, 72 h; further: nearly all actives have a fitted effect of over 60% in size
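Parental KB-3-1 adenocarcinoma cells in phenol-red-free DMEM with 10% FBS were pin-treated with compounds at several concentrations, incubated 72 h at 37 °C, and viability read by CellTiter-Glo luminescence; concentration-effect curves were fitted after normalization.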
MCF10A rereplic – DNA re-replication induction in MCF 10a cells. MCF 10A DNA re-replication, Hoechst nuclear intensity, 48 h. Potency, µM (highest dose often 46.1 µM), actives largely listed as activators. 350,000 compounds, 2.9% hits; further: nearly all actives have a fitted effect of over 50% in size
KB-V1 MDR tox – KB-V1 MDR subline cytotoxicity | KB-V1 MDR cells viability, CellTiter-Glo, 72 h | Potency, µM (doses to about 46.1 µM), usual class: cytotoxic | 400,000 compounds, 3.4% hits | AID 1347076; further: nearly all actives have a fitted effect of over 60% in size
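Following 72 h at 37 degrees C with compound, KB-V1 cell viability was read by CellTiter-Glo luminescence, medium being phenol-red-free DMEM plus 10% FBS; concentration-response parameters came from normalized, curve-fitted qHTS data.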
PINK1 expr mod – PINK1 expression modulation | PINK1 immunofluorescence, high-content cytometry, 24 h | Potency, µM (highest dose often 76.6 µM), usual class: activators | 410,000 compounds, 0.2% hits; active means well fitted activation curve with a large enough effect; inconclusive means small, poorly fitted or top-dose-only effect; cell line not stated here; further: nearly all actives have a fitted effect of over 65% in size
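Fluorescence from anti-PINK1 antibody, together with nuclear and cell stains, was scanned on a laser-scanning cytometer. Before staining, stable-line cells were incubated 24 hours with compounds at 5 concentrations; primary antibody 12 h at 10 degrees C.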
Hits are given with their value; – = inactive; ? = inconclusive; · = no result shown; [ ] = another dose, or the depositor's remark. Unless noted, the call rests on the fitted dose curve; in most records, active means well fitted curve in the direction sought with a large enough effect; inconclusive means small, poorly fitted or top-dose-only effect, or another doubt; inactive means no such curve, though single readings can be large; an effect the other way counts as inactive or inconclusive.

SMILES	SW480 rerep	KB-3-1 cytotox	MCF10A rereplic	KB-V1 MDR tox	PINK1 expr mod
COc1cccc(CN2C(=O)[C@H]3Cc4c([nH]c5ccccc45)C(C)(C)N3C2=O)c1	–	–	?	16.4µM	–
NC1=NC(=O)/C(=C\c2ccco2)S1	–	–	–	–	–
Cc1cccc(NC(=O)CN2C(=O)N/C(=C/c3ccc(C)o3)C2=O)c1	–	–	–	–	–
CCN(CC)C(=O)C(C)N(C#N)c1nc(NC(C)C)nc(NC(C)C)n1 (configuration not stated)	–	–	–	9.2µM	–
COc1ccc(/C=N/N(C)C2=NS(=O)(=O)c3ccccc32)cc1	–	–	–	–	–
O=C(CN1C(=O)c2cccc([N+](=O)[O-])c2C1=O)N1CCN(S(=O)(=O)c2ccccc2)CC1	–	–	–	–	–
COc1cc(C(=O)Nc2ccccc2NC(=O)c2cc(OC)c(OC)c(OC)c2)cc(OC)c1OC	–	–	–	–	–
NCCCC[C@@H](C(=O)NCCCCCCCCCCC(=O)N1CCNCC1)n1cc(CCCC(=O)O)nn1	–	–	–	–	–
COc1ccc(Cn2c(CCC(=O)Nc3ccc(CC#N)cc3)nc3cccnc32)cc1	–	–	–	2.59µM	–
COc1cc(CNC(=O)c2cc3ccccc3oc2=O)cc(OC)c1OC	–	–	–	–	–
O=C(COc1ccccc1Cl)Nc1nc(-c2ccc(F)cc2)ns1	·	·	·	·	–
CCCCCCCCCCS(=O)(=O)N/N=C/c1ccccc1OC	–	–	18µM	–	–
Cc1cccc(NC(=O)c2cc(=O)c3ccccc3o2)n1	2.91µM	–	–[0.0737 µM]	–	–
O=c1c2cc(Br)ccc2[nH]c(=S)n1Cc1ccccn1	–	–	–	16µM	–
Cc1cc(CN2CCN(CC(=O)Nc3cc(Cl)ccc3-n3cncn3)CC2)no1	?	–	–	–	–
COc1ccc(CCNC(=O)Cc2ccccc2)cc1OC	?	–	–	–	–
CN(/N=C/c1ccc(N(C)C)cc1)C1=NS(=O)(=O)c2ccccc21	7.3µM	?	8.2µM	–	?
FC(F)(F)c1ccccc1NC(=S)N1CCc2ccccc2C1	–	–	–	?	–
O=C(COC(=O)c1cc([N+](=O)[O-])ccc1NCc1ccccc1Cl)NCC(F)(F)F	–	–	20.6µM	–	–
CC(C)C[C@H]1CNC(=S)N1CC1CCCN1C[C@H](Cc1ccccc1)N1C[C@H](Cc2ccc(O)cc2)N(CC2CCCCC2)C1=S (some centres not stated)	4.6µM	?	–	?	–
COc1cc(-c2nc3cc(C)ccn3c2NC2CCCCC2)ccc1-c1ccc(C(C)=O)cc1	?	–	?	–	–
O=C(COC(=O)c1cc([N+](=O)[O-])ccc1NCCO)c1ccccc1	?	?	–	20.6µM	–
Cc1nn2c(N3CCN(C(=O)c4ccco4)CC3)cc(C(C)(C)C)nc2c1-c1ccccc1	–	?	–	18µM	–
O=C(NC(=S)Nc1ccccc1N1CCCCC1)c1ccco1	–	?	?	?	–
Cn1c(NCc2ccncc2)nc2cc(-c3ccsc3)sc2c1=O	·	–	·	–	–
SMILES	SW480 rerep	KB-3-1 cytotox	MCF10A rereplic	KB-V1 MDR tox	PINK1 expr mod
NC(CCC(=O)NC(CS)C(=O)NCC(=O)O)C(=O)O (configuration not stated)	?	–	–	–	–
COc1cccc(C=NN(C)c2c([N+](=O)[O-])cc(C(F)(F)F)cc2[N+](=O)[O-])c1O	·	–	·	?	–
COC(=O)c1sc(S(=O)(=O)N2CCN(c3ccccc3)CC2)c(C(=O)OC)c1C	–	–	–	8.2µM	–
O=C(NCCc1cccs1)C1CC(c2c(Cl)cccc2Cl)=NO1 (configuration not stated)	–	–	–	–	–
CCOC(=O)N1CCC(n2c(SCC(=O)c3ccccc3)nc3ccsc3c2=O)CC1	–	–	–	–	–
CCOC(=O)C1=C(CSc2nc3ccccc3s2)NC(=O)NC1c1ccc(OC)cc1 (configuration not stated)	–	?	–	16µM	·
CCOc1ccc(OCC)c(NC(=O)CSc2nc3c(c(=O)n(C)c(=O)n3C)n2C(C)C)c1	–	?	–	18.4µM	–
O=C(CSc1ccc(Cl)cc1)Nc1ccc(NC(=O)c2ccco2)cc1	–	–	–	–	·
CCC1CN(CCC(=O)NC2CCOC(C)(C)C2)Cc2cc(OC)ccc2O1 (configuration not stated)	·	·	·	·	–
C=CCn1c(N)c(C(=O)Nc2ccc(C)cc2)sc1=S	–	–	–	18µM	–
CC1(C)Cc2c(sc(/N=C/N3CCCCCC3)c2C#N)C(C)(C)N1	–	?	16µM	–	–
CCc1noc(C)c1C(=O)NNC(=O)c1cc(OC)cc(OC)c1	–	–	–	–	–
Cc1ccc(NC(=O)CN(c2ccccc2)S(=O)(=O)N(C)C)cc1	–	–	–	15µM	–
CC(C)N1CCc2c(sc(N)c2C#N)C1	–	–	–	–	2.82µM
Cc1ccc(NC(=O)CSc2ccccc2NC(=O)c2ccccc2Cl)cc1Cl	–	?	–	3.7µM	–
CCC1=C[C@@H]2CN(C1)Cc1c([nH]c3ccccc13)[C@@](C(=O)OC)(c1cc3c(cc1OC)N(C)[C@H]1[C@@](O)(C(=O)OC)[C@H](OC(C)=O)[C@]4(CC)C=CCN5CC[C@]31[C@@H]54)C2	·	0.029µM	·	?	–
OC(c1ccccc1)c1nc(-c2cccc(C(F)(F)F)c2)cs1 (configuration not stated)	·	–	·	–	–
O=C(Nc1cccc([N+](=O)[O-])c1)Nc1ccc2c(c1)CCC2	–	?	–	23.1µM	?
C[C@]12c3[nH]c4cc(-c5ccco5)ccc4c3CCN1C(=O)[C@@H](CC(=O)NCCN1CCOCC1)C[C@@H]2C(=O)N1CCOCC1	?	–	–	?	–
CCOC(=O)N1CCN(S(=O)(=O)c2ccc(C(=O)NNc3nc4c(C)cccc4s3)cc2)CC1	?	?	?	–	–
CC(C)Cn1nc(NC(=O)c2cccc(Cl)c2)c2cc3ccccc3nc21	·	–	·	?	–
O=C(COC(=O)c1cc(-c2cccc3ccccc23)nc2ccccc12)NC1CCS(=O)(=O)C1 (configuration not stated)	–	–	–	–	–
CC(=O)c1ccc(OCC(=O)OCC(=O)Nc2sccc2C(N)=O)cc1	–	–	–	–	–
O=C(Nc1ccccc1)c1ccc(CN2CCc3ccccc3C2)cc1	–	?	?	?	–
Cc1ccc(CCNC(=O)c2c(C)nn(-c3ccc(F)cc3)c2-n2cccc2)cc1	·	3.3µM	·	5.8µM	–
O=C(CN1C(=O)/C(=C/c2ccccc2)SC1=S)N1CCN(CCc2ccccn2)CC1	?	–	5.8µM	–	–
Cc1cccc2cc(CN(Cc3ccccc3)C(=O)c3cccc(F)c3)c(Cl)nc12	3.7µM	–	?	18µM	–
O=C(CC1C(=O)NCCN1CCCc1ccccc1)NCCc1ccccc1Cl (configuration not stated)	–	–	–	–	–
Cc1ccc(-n2c(SCC(=O)OC(C)C)nnc2-c2ccccn2)cc1	–	–	–	20.6µM	–
